Here are results for 8 sequences from the supplement of paper PMC6555819.

Assay in all cases: PBM binding z-score (relative to random genomic background probes); higher = stronger binding; sequences stand for … in GC…GCGATTGACAGCGTAGAATGAAGG
The test system of assay [1] is PPARg:RXRa DBDmut IVT, anti-RXR (DBD mutation: RXRa K156A/R161A, NR concentration 270 nM, RXRa partner concentration 90 nM). An outline of the steps:
(§1)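 Ligand-free nuclear receptor dimers were applied to custom Agilent 4×180K protein-binding microarrays whose double-stranded probes carried direct-repeat seeds, single-nucleotide variants, half-site ablations and random human genomic background sequences in 34-nt variable regions. Incubation lasted 1 h. Binding z-scores were computed against the random background probes from regression-normalized fluorescence.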

Assay [2] has as its system PPARg:RXRa IVT, anti-PPARg (NR concentration 270 nM, RXRa partner concentration 90 nM). Put shortly: as §1
Assay [3] concerns PPARg DBDmut:RXRa IVT, anti-PPARg (DBD mutation: PPARg1 K132A/R137A, NR concentration 270 nM, RXRa partner concentration 90 nM). An outline of the steps: as §1
Assay [4] concerns PPARg DBDmut IVT, anti-PPARg (DBD mutation: PPARg1 K132A/R137A, NR concentration 270 nM). An outline of the steps:
as §1

Assay [5] relates to PPARg homodimer (NR concentration 180 nM). Put shortly: as §1
Assay [6] relates to PXR:RXRa (NR concentration 270 nM, RXRa partner concentration 90 nM). An outline of the steps: as §1
Assay [7] concerns PXR homodimer (NR concentration 270 nM). An outline of the steps: as §1
Assay [8] relates to RARa:RXR (NR concentration 270 nM, RXRa partner concentration 90 nM). An outline of the steps:
as §1

The test system of assay [9] is RARa homodimer (NR concentration 270 nM). An outline of the steps:
as §1

The subject of assay [10] is RARb:RXRa (NR concentration 270 nM, RXRa partner concentration 90 nM). Put shortly: as §1
In assay [11] the test system is RARb homodimer (NR concentration 270 nM). An outline of the steps:
as §1

The test system of assay [12] is RARg:RXRa (NR concentration 270 nM, RXRa partner concentration 90 nM). Put shortly: as §1
Assay [13] deals with RARg homodimer (NR concentration 270 nM). Put shortly:
as §1

Assay [14] has as its system RXRa DBDmut IVT, anti-RXR (DBD mutation: RXRa K156A/R161A, NR concentration 90 nM). Put shortly:
as §1

Assay [15] deals with RXRa homodimer (NR concentration 180 nM). Put shortly:
as §1

In assay [16] the test system is THRa:RXRa (NR concentration 90 nM, RXRa partner concentration 90 nM). An outline of the steps:
as §1

For assay [17], the system named is THRa homodimer (NR concentration 90 nM). An outline of the steps:
as §1

The subject of assay [18] is VDR homodimer (NR concentration 270 nM). An outline of the steps:
as §1

As for TAGCCTAGGTCATGCGGGCCAGTTTAGTGTCGGC, the PBM binding z-score is 2.01 in assay [1]; 2.55 in assay [2]; -0.215 in assay [3]; -0.754 in assay [4]; 0.303 in [5]; 1.59 in assay [6]. Moreover, the PBM binding z-score in [7] is -0.464; in assay [8], 2.22; in [9], -0.83; in [10] it was 3.45; in assay [11] it was 3.03; in assay [12] it was 3.96. Also, the PBM binding z-score in assay [13] was 4.73; in assay [14] it was 0.93; in [15], 3.2; in [16], 3.02; in assay [17], 1.07; in assay [18] it was 0.95.
For the sequence TGTCAAAGTTCAAGGGTAACGTAAGTATCCACAC, the PBM binding z-score in assay [1] is -0.0175; in assay [2] it was 4.63; in assay [3] it was 1.78; in [4] it was 1.04; in assay [5], 2.41; in assay [6] it was 4.83. Also, the PBM binding z-score in [7] came to 2.3; in assay [8], 4.95; in assay [9], 0.926; in assay [10] it was 5.05; in assay [11], 3.92; in assay [12], 5.81. Moreover, the PBM binding z-score was 6.14 in assay [13]; 3.72 in assay [14]; 5.45 in assay [15]; 2.89 in assay [16]; 0.138 in [17]; 3.21 in [18].
In the case of CGTCAAAGTTCAAGGTAACCTAACAGAAAGCAGC, the PBM binding z-score came to 0.978 in assay [1]; 2.67 in assay [2]; 0.466 in assay [3]; 0.361 in assay [4]; 2.09 in assay [5]; 4.03 in assay [6]. The PBM binding z-score came to 2.12 in [7]; 3.26 in [8]; 1.18 in assay [9]; 5.37 in assay [10]; 4.17 in [11]; 5.43 in assay [12]. For the same sequence, the PBM binding z-score in assay [13] turned out to be 6.2; in [14], 4.3; in assay [15], 4.71; in [16], 3.19; in assay [17], 1.38; in [18] it was 2.84.
For the sequence TGTTGTAGATCAATAGAGGTTAAGAAAGTGCGCT, the PBM binding z-score was -0.0957 in [1]; 0.893 in [2]; 1.29 in [3]; 1.09 in assay [4]; 1.38 in assay [5]; 3.29 in [6]. The PBM binding z-score in assay [7] stood at 0.289; in assay [8], 1.76; in assay [9] it was 1.61; in assay [10] it was 1.01; in assay [11], 1.3; in [12] it was 1.06. In addition, the PBM binding z-score is 0.973 in assay [13]; -0.255 in assay [14]; 1.25 in [15]; 2.39 in [16]; -0.0243 in assay [17]; 0.759 in [18].
For GGAACGAGGGCATTCGAGTTGATAACATGGCGAT, the PBM binding z-score in assay [1] came out at 2.75; in [2], 2.1; in assay [3], 0.243; in assay [4] it was 0.0771; in assay [5], 0.605; in assay [6], 4.02. The PBM binding z-score in [7] was 1.36; in assay [8] it was 0.915; in assay [9] it was -0.696; in assay [10] it was 1.68; in [11], 0.66; in assay [12], 1.41. For the same sequence, the PBM binding z-score in assay [13] was 1.74; in assay [14], 3.17; in assay [15], 1.08; in assay [16] it was 3.37; in assay [17], -0.138; in assay [18], 3.48.
As for TCGAGTAGGTTACCAATGGGGCATTAAGCTTTCT, the PBM binding z-score in assay [1] is 2.97; in assay [2], 2.74; in assay [3] it was -0.388; in assay [4] it was -0.404; in [5] it was -0.656; in [6], -0.325. For the same sequence, the PBM binding z-score was -1.08 in assay [7]; 0.0202 in assay [8]; -1.28 in assay [9]; 0.864 in assay [10]; 0.561 in assay [11]; 0.966 in assay [12]. In addition, the PBM binding z-score is 0.213 in assay [13]; 0.338 in [14]; 0.336 in [15]; -0.0215 in assay [16]; -0.627 in assay [17]; -0.636 in assay [18].
On to GCAGACAGGTGAAACGCAGGTTACTCAGGGTGGC, for which the PBM binding z-score in [1] was 1.13; in [2], 0.617; in assay [3] it was -0.717; in [4] it was -0.933; in assay [5] it was -0.435; in assay [6] it was 0.076. Besides, the PBM binding z-score in [7] was -0.507; in assay [8] it was 0.833; in assay [9] it was -0.748; in assay [10] it was 1.02; in [11] it was 0.785; in assay [12] it was 2.09. Besides, the PBM binding z-score was 0.458 in [13]; -0.376 in assay [14]; 1.07 in assay [15]; 1.88 in assay [16]; -0.27 in [17]; -0.446 in assay [18].
With TTACCAAGGTGCAGGTCGTTGATCCCTCTGTAGA, the PBM binding z-score was -0.00827 in assay [1]; 0.492 in [2]; -0.281 in assay [3]; -1.32 in [4]; -0.014 in assay [5]; 0.4 in assay [6]. Besides, the PBM binding z-score in [7] is 0.135; in [8], 0.7; in [9], -0.516; in assay [10], 0.624; in assay [11] it was 0.634; in [12], 0.0227. Further, the PBM binding z-score in [13] was -0.225; in [14] it was 0.43; in assay [15] it was 0.481; in assay [16] it was 0.675; in assay [17], 0.0392; in [18] it was 0.805.
